Measured values published in PubChem BioAssay (Tox21).
Inconclusive results are not listed. Active and inactive are the calls of the source. Unless noted, calls follow the shape of the dose curve; as a rule, active = well fitted curve in the direction sought with a large enough effect in the repeat runs; inconclusive = weak or mixed curves; inactive = no such curve, though single readings can be large; an effect the other way counts as inactive or inconclusive.

Tests used:
[1] = qHTS assay to identify small molecule antagonists of the thyroid receptor (TR) signaling pathway (AID 743065); settings: GH3.TRE-Luc, T3-stimulated luciferase inhibition, 23.5 h; series mostly up to 70.3 µM; also: nearly all actives have a fitted effect of over 55% in size
How it was run: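 GH3.TRE-Luc rat pituitary cells carrying two TR response elements driving luciferase were plated for 4 h, given compound plus 1 nM T3 (final), and incubated 23.5 h at 37 C. ONE-Glo luminescence measured reporter inhibition; CellTiter-Fluor fluorescence tracked cytotoxicity.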

[2] = test system: thyroid hormone receptor (rat, GH3 cells); experiment: qHTS assay to identify small molecule agonists of the thyroid receptor (TR) signaling pathway (AID 743066; calls by dose curve); settings: GH3.TRE-Luc cells, TR agonist luciferase, 24 h; series mostly up to 83.9 µM
[3] = target: Estrogen receptor (Homo sapiens) (UniProt P03372); experiment: qHTS assay to identify small molecule antagonists of the estrogen receptor alpha (ER-alpha) signaling pathway (AID 743069; active = well fitted curve in the direction sought with a large enough effect in the signal ratio in the repeat runs, not every such curve was filed as active; the % refers to the signal ratio); settings: HEK293 ER-alpha-UAS-bla, beta-lactamase ratio, antagonist mode; series mostly up to 69.4 µM
Sequence of Estrogen receptor (Homo sapiens) (P03372 whole entry, looked up): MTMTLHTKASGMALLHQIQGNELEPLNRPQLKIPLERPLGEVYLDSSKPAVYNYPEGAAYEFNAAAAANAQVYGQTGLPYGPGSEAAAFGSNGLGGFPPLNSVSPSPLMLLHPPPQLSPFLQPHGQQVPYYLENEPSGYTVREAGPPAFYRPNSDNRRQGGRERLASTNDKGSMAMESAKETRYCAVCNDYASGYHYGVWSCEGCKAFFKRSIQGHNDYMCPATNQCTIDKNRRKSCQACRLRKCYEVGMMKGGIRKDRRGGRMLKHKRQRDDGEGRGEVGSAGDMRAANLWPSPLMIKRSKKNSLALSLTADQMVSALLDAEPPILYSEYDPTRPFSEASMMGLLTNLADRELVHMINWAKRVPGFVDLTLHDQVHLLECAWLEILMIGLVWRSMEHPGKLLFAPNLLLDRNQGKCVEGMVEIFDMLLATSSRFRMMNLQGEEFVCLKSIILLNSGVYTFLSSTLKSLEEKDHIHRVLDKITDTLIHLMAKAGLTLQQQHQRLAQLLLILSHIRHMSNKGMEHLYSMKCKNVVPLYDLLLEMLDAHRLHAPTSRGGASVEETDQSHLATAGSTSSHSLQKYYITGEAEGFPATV
How it was run: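 Estradiol-stimulated ER-alpha-UAS-bla HEK293 cells, 18 hr compound exposure at 37C. LiveBLAzer B/G substrate, 2 hr RT, fluorescence read.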

[4] = qHTS assay to identify small molecule antagonists of the estrogen receptor alpha (ER-alpha) signaling pathway - cell viability counter screen (AID 743074; calls by dose curve;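 also: HEK293 cells carrying ER-alpha-UAS-bla reporter stimulated with 17beta-estradiol; nearly all actives have a fitted effect of over 45% in size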); settings: ERalpha-bla HEK293 viability, CellTiter-Glo luminescence, 18 h; series mostly up to 69.4 µM
[5] = target: Estrogen receptor (Homo sapiens) (UniProt P03372); experiment: qHTS assay to identify small molecule agonists of the estrogen receptor alpha (ER-alpha) signaling pathway (AID 743075; calls by dose curve;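 also: HEK293 GripTite cells with ER-alpha and UAS-driven beta-lactamase reporter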); settings: HEK293 ER-alpha-UAS-bla, beta-lactamase FRET ratio, 18 h; series mostly up to 70.1 µM
[6] = target: Estrogen receptor (Homo sapiens) (UniProt P03372); experiment: qHTS assay to identify small molecule agonists of the estrogen receptor alpha (ER-alpha) signaling pathway using the BG1 cell line (AID 743079); settings: BG1Luc4E2 cells, ERE-luciferase agonist, 22 h; series mostly up to 70.3 µM; also: nearly all actives have a fitted effect of over 20% in size; also: potency is read from the fitted curve at half-maximal effect
[7] = qHTS assay to identify small molecule antagonists of the estrogen receptor alpha (ER-alpha) signaling pathway using the BG1 cell line (AID 743080; calls by dose curve;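 also: BG1 cells stimulated with 17beta-estradiol alongside compound; nearly all actives have a fitted effect of over 25% in size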); settings: BG1Luc4E2 ERE-luciferase antagonist mode, luminescence; series mostly up to 70.3 µM
How it was run: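 BG1-Luc-4E2 cells (endogenous full-length ER-alpha, 4xERE luciferase) hormone-starved 5 days in charcoal-stripped FBS, plated 4,000/well for 24 h, then compound plus 17beta-estradiol for 21.5 h at 37 C; ONE-Glo luminescence read.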

[8] = qHTS assay to identify small molecule antagonists of the estrogen receptor alpha (ER-alpha) signaling pathway using the BG1 cell line - cell viability counter screen (AID 743081); settings: BG1Luc4E2 viability, CellTiter-Fluor, 22 h; series mostly up to 70.3 µM;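 also: compound given together with 17beta-estradiol as the ER stimulus; nearly all actives have a fitted effect of over 45% in size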
[9] = target: Aromatase (Homo sapiens) (UniProt P11511); experiment: qHTS assay to identify aromatase inhibitors (AID 743083); settings: MCF-7 aro ERE, testosterone-driven ERE luciferase, 24 h; series mostly up to 70.3 µM; also: nearly all actives have a fitted effect of over 55% in size
Sequence of Aromatase (Homo sapiens) (P11511 whole entry, looked up): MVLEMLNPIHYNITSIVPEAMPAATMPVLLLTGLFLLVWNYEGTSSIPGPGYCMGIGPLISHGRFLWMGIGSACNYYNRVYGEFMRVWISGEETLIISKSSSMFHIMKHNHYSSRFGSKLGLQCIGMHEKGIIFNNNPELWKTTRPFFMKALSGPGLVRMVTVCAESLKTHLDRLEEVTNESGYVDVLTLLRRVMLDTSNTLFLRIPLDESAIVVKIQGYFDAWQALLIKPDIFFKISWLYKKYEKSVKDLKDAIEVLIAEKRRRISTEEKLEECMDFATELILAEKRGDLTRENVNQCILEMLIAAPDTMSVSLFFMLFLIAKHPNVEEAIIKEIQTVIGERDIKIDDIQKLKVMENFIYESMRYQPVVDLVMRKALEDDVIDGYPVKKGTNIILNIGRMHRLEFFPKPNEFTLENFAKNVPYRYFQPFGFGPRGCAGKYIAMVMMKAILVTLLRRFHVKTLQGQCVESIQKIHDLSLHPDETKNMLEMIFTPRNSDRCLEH

[10] = qHTS assay to identify aromatase inhibitors - cell viability counter screen (AID 743084); settings: MCF-7 aro ERE viability, CellTiter-Fluor, 24 h; series mostly up to 70.3 µM;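 also: cells stimulated with testosterone during compound exposure; nearly all actives have a fitted effect of over 55% in size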
[11] = target: Aryl hydrocarbon receptor (Homo sapiens) (UniProt P35869); experiment: qHTS assay to identify small molecule that activate the aryl hydrocarbon receptor (AhR) signaling pathway (AID 743085); settings: HepG2 AhR-luc (HG2L7.5c1), luciferase, 24 h; series mostly up to 70.3 µM;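 also: HG2L7.5c1 human HepG2 liver cells with stably integrated DRE-driven firefly reporter; nearly all actives have a fitted effect of over 15% in size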
Sequence of Aryl hydrocarbon receptor (Homo sapiens) (P35869 whole entry, looked up): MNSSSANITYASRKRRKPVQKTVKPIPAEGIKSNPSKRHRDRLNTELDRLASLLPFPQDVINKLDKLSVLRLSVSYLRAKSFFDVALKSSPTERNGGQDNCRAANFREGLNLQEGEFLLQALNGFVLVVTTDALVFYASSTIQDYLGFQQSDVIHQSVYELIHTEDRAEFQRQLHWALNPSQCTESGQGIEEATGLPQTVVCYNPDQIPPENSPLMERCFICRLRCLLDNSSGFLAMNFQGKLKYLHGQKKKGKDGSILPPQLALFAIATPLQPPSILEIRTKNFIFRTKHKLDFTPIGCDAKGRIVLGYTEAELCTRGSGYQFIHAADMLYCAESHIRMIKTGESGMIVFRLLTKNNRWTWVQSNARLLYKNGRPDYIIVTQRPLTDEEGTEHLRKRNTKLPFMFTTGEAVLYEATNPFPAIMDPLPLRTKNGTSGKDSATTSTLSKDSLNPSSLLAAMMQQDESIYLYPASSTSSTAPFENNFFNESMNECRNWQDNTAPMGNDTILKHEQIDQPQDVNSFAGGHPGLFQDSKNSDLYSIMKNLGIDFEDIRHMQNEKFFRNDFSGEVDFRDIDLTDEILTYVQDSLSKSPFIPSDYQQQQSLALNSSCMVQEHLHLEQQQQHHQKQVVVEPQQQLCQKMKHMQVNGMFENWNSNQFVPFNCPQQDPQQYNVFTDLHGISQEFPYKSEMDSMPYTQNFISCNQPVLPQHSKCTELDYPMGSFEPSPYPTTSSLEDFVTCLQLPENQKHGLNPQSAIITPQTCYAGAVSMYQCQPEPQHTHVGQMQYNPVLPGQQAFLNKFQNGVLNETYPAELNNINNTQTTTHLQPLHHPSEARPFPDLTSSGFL
How it was run: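 Luminescence read-out: ONE-Glo reagent, 30 min at room temperature, in HG2L7.5c1 HepG2 reporter cells treated 24 h at 37C. Viability was measured beforehand by CellTiter-Fluor fluorescence after 30 min at 37C.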

[12] = qHTS assay to identify small molecule that activate the aryl hydrocarbon receptor (AhR) signaling pathway - cell viability counter screen (AID 743086); settings: HepG2-AhR-luc viability, CellTiter-Fluor, 24 h; series mostly up to 70.3 µM;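 also: HepG2 liver cells carrying the AhR DRE luciferase reporter; nearly all actives have a fitted effect of over 45% in size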
How it was run: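 HepG2-AhR-luc (HG2L7.5c1) cells, 4000/well, were preincubated 5 h at 37C, exposed to compound in qHTS format for 24 hr at 37C, then given CellTiter-Fluor for 30 min; viability was read as fluorescence in the reporter wells.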

[13] = target: Peroxisome proliferator-activated receptor gamma (Homo sapiens) (UniProt P37231); experiment: qHTS assay to identify small molecule agonists of the peroxisome proliferator-activated receptor gamma (PPARg) signaling pathway (AID 743094; active = well fitted activation curve with a large enough effect in the signal ratio in the repeat runs, not every such curve was filed as active; the % refers to the signal ratio); settings: HEK293H PPARg-UAS-bla, beta-lactamase FRET ratio, 17 h; series mostly up to 57 µM
Sequence of Peroxisome proliferator-activated receptor gamma (Homo sapiens) (P37231 whole entry, looked up): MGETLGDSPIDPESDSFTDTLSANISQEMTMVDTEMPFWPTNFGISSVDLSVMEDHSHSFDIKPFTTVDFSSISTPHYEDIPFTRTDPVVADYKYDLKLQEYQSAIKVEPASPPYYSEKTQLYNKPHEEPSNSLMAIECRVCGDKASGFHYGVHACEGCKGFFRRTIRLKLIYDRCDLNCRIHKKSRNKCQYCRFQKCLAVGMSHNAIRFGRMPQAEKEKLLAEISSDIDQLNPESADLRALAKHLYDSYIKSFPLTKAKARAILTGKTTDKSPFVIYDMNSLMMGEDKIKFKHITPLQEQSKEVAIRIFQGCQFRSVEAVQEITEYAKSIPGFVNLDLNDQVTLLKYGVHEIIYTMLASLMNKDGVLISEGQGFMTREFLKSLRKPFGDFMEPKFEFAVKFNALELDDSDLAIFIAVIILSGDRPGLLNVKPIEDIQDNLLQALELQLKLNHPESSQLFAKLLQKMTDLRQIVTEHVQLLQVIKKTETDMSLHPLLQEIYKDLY
How it was run: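 Beta-lactamase FRET fluorescence was the read-out after a 1 h room-temperature substrate step, following 17 h compound treatment at 37C of HEK293H cells expressing a UAS-driven bla reporter responsive to PPARg.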

[14] = target: Peroxisome proliferator-activated receptor gamma (Homo sapiens) (UniProt P37231); experiment: qHTS assay to identify small molecule antagonists of the peroxisome proliferator-activated receptor gamma (PPARg) signaling pathway (AID 743191; calls by dose curve; also: nearly all actives have a fitted effect of over 30% in size); settings: HEK293H PPARg-UAS-bla, beta-lactamase ratio, antagonist, 17 h; series mostly up to 62.6 µM
How it was run: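 GeneBLAzer PPARg UAS-bla HEK293H cells carrying a UAS-driven beta-lactamase reporter were plated at 3000 cells/well, preincubated 5 h at 37C, then given compound for 17 h at 37C; LiveBLAzer B/G FRET substrate was read after 1 h at room temperature.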

[15] = qHTS assay to identify small molecule antagonists of the peroxisome proliferator-activated receptor gamma (PPARg) signaling pathway - cell viability counter screen (AID 743194); settings: PPARg-bla HEK293H viability, CellTiter-Glo luminescence, 17 h, co-treated with 50 nM rosiglitazone; series mostly up to 62.6 µM; also: nearly all actives have a fitted effect of over 55% in size
How it was run: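 PPARg-UAS-bla HEK293H cells were plated, rested 5 h at 37 C, then treated with compounds plus rosiglitazone (50 nM final) for 17 h at 37 C; viability was then read by CellTiter-Glo luminescence after 30 min at room temperature.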

[16] = qHTS assay for small molecule agonists of the antioxidant response element (ARE) signaling pathway (AID 743202; active = well fitted activation curve with a large enough effect in the signal ratio in the repeat runs, not every such curve was filed as active; the % refers to the signal ratio; also: potency is read from the fitted curve at half-maximal effect); settings: HepG2 ARE-bla reporter, beta-lactamase FRET, 16 h; series mostly up to 73.3 µM
How it was run: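 Compounds delivered in DMSO to ARE-bla HepG2 cells (2,000 cells/well, pre-incubated 5 h) and left 16 h at 37 C. LiveBLAzer B/G FRET substrate then added for 2 h at RT before fluorescence reading.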

[17] = qHTS assay for small molecule agonists of the antioxidant response element (ARE) signaling pathway - cell viability counter screen (AID 743203; calls by dose curve; also: nearly all actives have a fitted effect of over 55% in size); settings: ARE-bla HepG2 viability, CellTiter-Glo luminescence, 16 h; series mostly up to 73.3 µM
How it was run: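 HepG2 cells carrying ARE-driven beta-lactamase; 2,000 cells/well; 5 hrs plating; compound pinned from DMSO; 16 hrs 37C/5% CO2; CellTiter-Glo added; 30 min RT; luminescence.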

[18] = qHTS assay for small molecule activators of the heat shock response signaling pathway - cell viability counter screen (AID 743209); settings: HSE-bla HeLa viability, CellTiter-Glo luminescence, 5 h; series mostly up to 62.6 µM; also: nearly all actives have a fitted effect of over 50% in size
How it was run: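 Luminescence from CellTiter-Glo, added after the beta-lactamase FRET read, gave the viability signal. Cells were HSE-bla HeLa treated with DMSO-dissolved compounds for 5 h at 37 C following overnight plating.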

[19] = qHTS assay for small molecule activators of the heat shock response signaling pathway (AID 743210; active = well fitted activation curve with a large enough effect in the signal ratio in the repeat runs, with a control signal flat, not every such curve was filed as active; the % refers to the signal ratio;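 also: HeLa cells with beta-lactamase reporter driven by heat shock elements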); settings: HeLa HSE-bla reporter, beta-lactamase ratio, 5 h; series mostly up to 62.6 µM
How it was run: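 Reporter gene assay: HeLa cells stably bearing an HSE-bla construct, compound treatment 5 h at 37 C, LiveBLAzer substrate 2.5 h at RT, fluorescence intensity.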

[20] = qHTS assay to identify small molecule agonists of the peroxisome proliferator-activated receptor delta (PPARd) signaling pathway - cell viability counter screen (AID 743211); settings: PPARd-bla HEK293H viability, CellTiter-Glo luminescence, 17 h; series mostly up to 62.6 µM; also: nearly all actives have a fitted effect of over 55% in size
How it was run: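 Read-out: CellTiter-Glo luminescence, 30 min RT, measured in the same wells as the beta-lactamase reporter. Cells: GeneBLAzer PPAR delta UAS-bla HEK293H, 3000 cells/well, compound exposure 17 h at 37C.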

Measured: Potency

NCCOCCN
inactive: all assays above

CC(C)(C)NC[C@H](O)COc1cccc2c1CCCC2=O
not listed: [15]
inactive: all other assays above

O=C(Cn1ccnc1[N+](=O)[O-])NCc1ccccc1
not listed: [19]
inactive: all other assays above

CSc1cnccn1
not listed: [16]
inactive: all other assays above

CN(C)C(C)(C)CO
active: [6] 77 µM
not listed: [14] | [17] | [19]
inactive: all other assays above

CC(C)Cn1cnc2c1c(=O)n(C)c(=O)n2C
not listed: [19]
inactive: all other assays above

COC(=O)c1cc(Cl)cc(Cl)c1
not listed: [15] | [17]
inactive: all other assays above

CN(C)CCOC(=O)C(c1ccccc1)C1(O)CCCC1 (stereo unspecified)
not listed: [14] | [17]
inactive: all other assays above

CCCCCCCCCOC(=O)c1ccccc1C(=O)OCCCCCCCCC
not listed: [12] | [14] | [19]
inactive: all other assays above

O=C1OCCO1
not listed: [11] | [15] | [16]
inactive: all other assays above

CCCCCC(C)O (stereo unspecified)
not listed: [12] | [15] | [17]
inactive: all other assays above

CCCCCCCCCCOC(C)=O
active: [6] 61.1 µM
not listed: [11] | [16] | [17]
inactive: all other assays above

CCC/C=C(\C=O)CC
not listed: [13] | [14]
inactive: all other assays above

O=C(NCN1CCOCC1)c1cnccn1
not listed: [12] | [19]
inactive: all other assays above

CC(=O)OC1CCCCC1C(C)(C)C (stereo unspecified)
not listed: [11]
inactive: all other assays above

CCO
not listed: [12] | [15]
inactive: all other assays above

COc1nc(N)nc2nc[nH]c12
not listed: [11] | [19] | [20]
inactive: all other assays above

CC(C)Nc1ccccc1
not listed: [11]
inactive: all other assays above

COC(=O)c1cccc(Cl)c1
not listed: [12] | [20]
inactive: all other assays above

C#CCN[C@@H]1CCc2ccccc21
not listed: [11] | [18]
inactive: all other assays above

O=C1CCC(=O)N1Cl
not listed: [12]
inactive: all other assays above

CC/C=C\CCOC(=O)c1ccccc1O
not listed: [11] | [15] | [17]
inactive: all other assays above

COP(=O)(O)OP(=O)(O)OC
not listed: [12]
inactive: all other assays above

COC(=O)c1ccccc1C(=O)O
not listed: [12] | [14]
inactive: all other assays above

COC(=O)/C=C\C(=O)O
active: [16] 27.3 µM
not listed: [11] | [15] | [19]
inactive: all other assays above

CC1=C(O)C(=O)C(C)O1 (stereo unspecified)
not listed: [13] | [14] | [17]
inactive: all other assays above

CC1OCCC1=O (stereo unspecified)
not listed: [13] | [14] | [17] | [19]
inactive: all other assays above

CCCCOC(=O)C(C)O (stereo unspecified)
not listed: [12] | [15]
inactive: all other assays above

Cc1ccc(C(=O)O)cc1[N+](=O)[O-]
not listed: [12] | [14]
inactive: all other assays above

OC[C@H]1O[C@@H](O[C@@H]2[C@@H](CO)O[C@](O)(CO)[C@H]2O)[C@H](O)[C@@H](O)[C@H]1O
not listed: [11]
inactive: all other assays above

C[C@@H](O)C(=O)O
active: [6] 48 µM
not listed: [13] | [14]
inactive: all other assays above

CCCCOC(=O)[C@H](C)O
not listed: [12] | [16]
inactive: all other assays above
